From PubChem
The list is not random: actives were taken first. Their share in the collection is about 5.8%.
TRPV1 PAM: potentiators of human vanilloid receptor 1 (TRPV1); Q8NER1; TRPV1-expressing cells, Fluo-8 calcium influx, capsaicin EC20 potentiation; potentiation, % at 8.33 µM; 320,000 compounds, 0.02% hits; AID 540277; in the data active = potentiation above about 80%; inconclusive = between about 30% and that limit
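Fluo-8 calcium influx in TRPV1-expressing cells, kinetic read (ex 480/em 520 nm). Compound added and read 3 min for agonist activity, followed by capsaicin at EC20 final and 2 min further read for enhancement.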
uPA generation: cell surface uPA generation inhibition. cell surface uPA generation assay, qHTS. Potency, µM (highest dose often 38.3 µM), usual class: inhibitors. 330,000 compounds, 0.31% hits. AID 540303; active = well fitted inhibition curve with a large enough effect; inconclusive = small, poorly fitted or top-dose-only effect; inactive = no such curve, though single readings can be large or run the other way; tested in mouse RAW 264.7 cells; note: nearly all actives have a fitted effect of over 55% in size
TRPV1 ag: activates the human vanilloid receptor TRPV1 | TRPV1-expressing cells, Fluo-8 calcium influx, agonist mode | activation, % at 8.33 µM | 320,000 compounds, 0.19% hits; in the data active = activation above about 80%; inconclusive = between about 30% and that limit
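TRPV1-expressing cells were cultured overnight at 35.5C and loaded with Fluo-8 calcium dye for 40 to 90 min at room temperature. After a 10 s baseline, compound was added and calcium influx was read kinetically for 3 min (ex 480/em 520 nm).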
VP16 counter: counter-screen for ROR gamma inhibitors: Gal4-VP16 reporter; Drosophila S2 Gal4-VP16 UAS-luciferase, luminescence, 20 h; Potency, µM (top dose mostly 53.6 µM), actives largely listed as inhibitors; 310,000 compounds, 3.5% hits; AID 2546;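 note: Gal4-VP16 expression switched on by copper sulfate through the metallothionein promoter; nearly all actives have a fitted effect of over 50% in size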
RORgamma inh: inhibitors of mouse ROR gamma transcriptional activity; Drosophila S2 Gal4-RORgamma UAS-luciferase reporter, 20 h; P51450; AID 2551; 310,000 compounds, 5.4% hits; Potency, µM (titrated, usually from 53.6 µM), most hits filed as inhibitors; note: nearly all actives have a fitted effect of over 60% in size
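Luciferase reporter read in Schneider cells carrying Gal4-RORγ (mouse) and UAS-Photinus luciferase; cells given compound 1 h before 700 uM copper sulfate induction, then incubated 20 h at ambient temperature.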
Hits are given with their value; . = inactive; ? = inconclusive; / = not tested or not shown; [ ] = dose if it differs, or a comment. Unless noted, calls come from the whole dose curve; as a rule, active = well fitted curve in the direction sought with a large enough effect; inconclusive = small, poorly fitted or top-dose-only effect, or another doubt; inactive = no such curve, though single readings can be large; an effect the other way counts as inactive or inconclusive.

SMILES	TRPV1 PAM	uPA generation	TRPV1 ag	VP16 counter	RORgamma inh
CC(C)(C)c1ccc(C(=O)NNC(=S)NCc2ccco2)cc1	.	.	.	.	10µM
O=C(/C(N=Nc1cccc([N+](=O)[O-])c1)=C(/O)c1ccc(Br)cc1)C(F)(F)F	.	/	.	4.5µM	7.9µM
OC(Cc1cccnc1)(Cc1cccnc1)c1cc2ccccc2[nH]1	.	.	.	.	?
COCC(C)n1c(C)cc(C(=O)COC(=O)c2c(C)nn(-c3ccccc3)c2C)c1C (stereo unspecified)	.	.	.	.	.
CN(C(=O)c1ccc(OC2CCN(C(=O)c3cccnc3)CC2)cc1)C1CCCCC1	.	.	.	.	.
CCOC(=O)C1CCCN(C(=S)Nc2ccc(S(=O)(=O)N3CCOCC3)cc2)C1 (stereo unspecified)	/	.	/	/	/
O=C(N(c1ccccc1)c1ccccc1)N(c1ccccc1)c1ccccc1	.	.	.	.	.
O=C(COc1ccc(Cl)cc1)NCCSCc1ccccc1Cl	.	.	.	.	.
CC(C)NC(=O)NC(=O)COC(=O)c1ccccc1F	.	.	.	.	11µM
COc1cc(/C=N\NC(=O)c2sc(N)nc2C)cc(OC)c1OC	.	.	.	.	.
C/C(=N\NC(=O)c1nn(C)c(C)c1Br)c1cccc(NC(=O)c2ccc(F)cc2)c1	.	.	.	.	.
CC(C)NC(=O)CSc1nnc(-c2ccc(S(=O)(=O)N3CCCC3)cc2)n1CC1CCCO1 (stereo unspecified)	.	.	.	.	.
Cc1cc(Nc2ccccc2)n(-c2nc3ccccc3[nH]2)n1	.	.	.	3.5µM	1.6µM
C=CCn1c(SCC(=O)Nc2ccc(-c3nc4ccc(C)cc4s3)cc2)nnc1-c1ccccc1	.	.	.	12.6µM	14.1µM
COc1ccc(S(=O)(=O)N2CCOC2CNC(=O)C(=O)NCCCN2CCOCC2)cc1OC (stereo unspecified)	/	.	/	/	/
Cc1ccc2nc(/C(C#N)=C\c3ccc([N+](=O)[O-])o3)[nH]c2c1	.	?	.	3.16µM	5.62µM
Oc1cccc2ccc(N3CCOCC3)nc12	.	.	.	.	.
CC(/C=C/c1ccccc1)=N\NC(=O)CNC(=O)c1ccccc1Cl	.	.	.	.	.
COc1cccc(C(=O)O/N=C(\N)c2ccccn2)c1	.	?	.	14µM	?
O=C(COC(=O)c1ccco1)NCCc1ccc(Cl)cc1	.	.	.	/	/
Oc1ccc(/C=N/NC(=S)Nc2cccnc2)cc1	.	3.98µM	.	?	?
CC(/C=C/c1ccccc1F)=N\NC(=O)c1ccccc1	.	/	.	7.1µM	3.2µM
Cc1ccccc1N1C(=O)C2CCCN2C1=S (stereo unspecified)	.	.	.	/	/
CC(C)N(Cc1nc(-c2ccc(Cl)cc2)no1)Cc1nccn1C	.	.	.	?	5µM
CC(=O)Nc1ccc(NC(=O)CCN2C(=O)c3ccccc3C2=O)cc1	.	.	.	.	.[1.91 µM]
SMILES	TRPV1 PAM	uPA generation	TRPV1 ag	VP16 counter	RORgamma inh
CCC(C)(C)c1ccc(OCCCC[n+]2cccc(C)c2)c(C(C)(C)CC)c1	.	.	.	13µM	?
CC1CN(C(=O)c2ccccc2OCc2ccccc2Cl)CC(C)O1 (stereo unspecified)	.	.	.	/	/
COc1cccc(CNS(=O)(=O)c2ccc3c(c2)oc(=O)n3C)c1	.	.	.	.	.
COC(=O)c1cccc(C23CC4(C2)[C@H](CN(CC2CCCCC2)[C@@H]4c2ccccc2)C3c2ccc(C(F)(F)F)cc2)c1 (stereo partly specified)	/	/	/	.	.
O=C(Nc1ccccn1)c1cc(-c2ccc(Cl)s2)nc2ccccc12	.	.	.	/	/
CC(=O)N1CCN(c2ccc(NC(=S)NC(=O)c3ccccc3)cc2)CC1	?	.	.	.	.
COc1cc(/C=C2/C(=O)ON=C2C)cc(Cl)c1O	.	.	.	?	13µM
Cc1c(N=Nc2c(-c3ccc([N+](=O)[O-])cc3)[nH]n(C(N)=S)c2=O)cccc1[N+](=O)[O-]	.	.	.	?	0.708µM
CCOC(=O)N1CCC(n2c(SCC(=O)N3CCC(C)CC3)nc3ccccc3c2=O)CC1	.	.	81	.	.
O=C(CCn1c(=S)[nH]c2cc3c(cc2c1=O)OCO3)N1CCc2ccccc2C1	.	/	.	.	.
CCCCC/C=C\C/C=C\C/C=C\CCCCCCC(=O)NCC(=O)O	/	/	/	.	.
O=c1c(-c2ccc(F)c(F)c2)nc2cncnc2n1Cc1ccccc1	/	/	/	.	.
Cc1nnc(SC(C)C(=O)N2CCc3ccccc32)s1 (stereo unspecified)	.	.	.	.	.
Cc1ccc(C)c(C(=O)COc2ccc(C)nc2[N+](=O)[O-])c1	.	.	.	?	?
Cc1nc(Nc2ccccc2)sc1-c1ccccc1	.	.	.	11µM	11µM
O=C(NC(=S)Nc1ccc(F)cc1)c1ccc2c(c1)OCCO2	.	?	.	?	7.1µM
NC(=O)NN=C1CC2CC1C1C=CCC21 (stereo unspecified)	/	.	/	/	/
Cc1cc(/C=C\c2ccc3cc(N(C)C)ccc3[n+]2C)c(C)n1-c1ccccc1	.	?	.	2.8µM	.[2.98 µM]
COc1cc(NC(=S)NC(=O)c2ccc(C(C)(C)C)cc2)ccc1NC(=O)c1cccs1	.	.	.	3.5µM	3.2µM
CCN(CC(=O)Nc1c(F)cccc1F)C(=O)C1CC1C (stereo unspecified)	.	.	.	/	/
Cc1nnsc1C(=O)N/N=C/c1ccc2ccccc2c1O	.	.	?	2.8µM	4.5µM
COc1ccc(C(=O)c2oc3ccccc3c2N)cc1	/	.	/	10µM	.
CCCCCCn1c(SCC(=O)Nc2cc(C)on2)nc2ccccc2c1=O	.	/	.	.[0.365 µM]	4µM
S=c1[nH]c2cc(-c3ccccc3)ccc2o1	.	.	.	13µM	10µM
O=c1c(Cl)nc2cc(Cl)ccc2n1CCNc1ncc(C(F)(F)F)cc1Cl	.	.	.	5.01µM	11.2µM
SMILES	TRPV1 PAM	uPA generation	TRPV1 ag	VP16 counter	RORgamma inh
CCOCCCNC(=S)N(Cc1ccccc1)Cc1nc2ccccc2c(=O)[nH]1	.	.	?	?	11µM
Cc1nc(CS(=O)(=O)c2ccc(Cl)cc2)cc(N2CCOCC2)n1	.	.	.	.	.
COc1cc(NC(=S)NC2CC2)c(OC)cc1Cl	.	.	.	?	10µM
CN(C)c1ccc(/C=N/n2c(COc3ccccc3)n[nH]c2=S)cc1	.	.	.	4µM	3.2µM
C(=N\Nc1ccccn1)/c1ccc2c(c1)OCCO2	.	.	.	?	12.6µM
CN1OC[C@@H]2CN(C(=O)CCc3ccccc3)[C@H](c3cccc(Oc4ccccc4)c3)C[C@@H]21	/	.	/	/	/
Cc1ccc(Sc2nnc(Cc3ccccc3)c3ccccc23)cc1	.	/	?	?	13µM
O=c1ccc(N=Nc2ccccc2)ccc1O	?	.	.	3.5µM	?
CSC(=S)N/N=C/c1ccc(Br)cc1	.	.	.	1.78µM	0.316µM
O=C1NC(=O)c2cc([N+](=O)[O-])ccc21	/	/	/	.	.
